Assay outcomes deposited in PubChem BioAssay by Columbia University Molecular Screening Center.
VCAM1 pot = enhances TNF alpha induced VCAM1 expression in HUVEC. HUVEC TNFa-stimulated VCAM-1 immunofluorescence, high-content imaging; scaled per plate to unstimulated/TNFa-only wells. activation, % at 2 µM. actives 0.19% (n = 93,000);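 active means activation above the screen mean plus 3 SD, with well images confirming the hit on visual review, cut at about 28% in these data, passing the limit was not always enough; inconclusive means activation above that limit but images do not confirm it; inactive means activation not above that limit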;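 further: signal is the number of cytoplasmic VCAM-1 stained grains per positive cell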
VCAM1 pot conf = potentiators of TNFa-induced VCAM1 expression, confirmation, imaging, HUVEC, triplicate retest; shares compounds with VCAM1 pot; activation, % at 2 µM; HUVEC TNFa-stimulated VCAM-1 immunofluorescence imaging; 230 tested, under 10 active;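 active means activation above 30% in triplicate retests at 2 µM, then confirmed by visual review of the well images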
Of the large screens only hits and unclear results are named; the others gave an inactive call (follow-up assays come after a bar, where shown). A selection follows.

CCOc1ccc2ccccc2c1/C=N/n1cncn1	none
COc1ccc(Cl)cc1NC(=O)COc1cccc(-n2cnnn2)c1	VCAM1 pot inconclusive | VCAM1 pot conf inactive
CCCn1c(SCC(=O)Nc2sc(C)c(C)c2C(=O)OCC)nc2c1c(=O)n(C)c(=O)n2C	VCAM1 pot 31 | VCAM1 pot conf inactive
CCOC(=O)CNC(=O)CSc1nnc(Cn2cnc3ccccc32)n1C	none
O=C(COc1cccc(Oc2ccccc2)c1)Nc1ncccn1	none
CC1=C(C)/C(=N/OC(=O)c2cccc([N+](=O)[O-])c2)C=CC1=O	none
O=c1[nH]nnc2sc3c(c12)CCCC3	none
C=C(C)C1CC=C(C)/C(=N/NC(=O)COc2cccc3ccccc23)C1 (stereo unspecified)	none
COCCSc1nnc(NC(=O)CSCc2ccccc2)s1	none
COc1ccc(Cl)cc1N(CC(=O)Nc1ccccc1SC)S(C)(=O)=O	none
O=C1C2C3C=CC(C3)C2C(=O)N1CCN1CCN(S(=O)(=O)c2ccc3ccccc3c2)CC1 (stereo unspecified)	none
Fc1ccc(CSc2ncnc3sc4c(c23)CCCC4)cc1	none
CCCn1c(=N)n(CCOCCOCCn2c(=N)n(CCC)c3ccccc32)c2ccccc21	none
CCOC(=O)Cc1csc(NC(=O)c2ccc(C)o2)n1	none
O=C(Nc1ccc(N2CCN(C(=O)c3ccco3)CC2)c(Cl)c1)c1cc2ccccc2o1	VCAM1 pot inconclusive | VCAM1 pot conf inactive
CCOC(=O)C1CCCN(Cc2sccc2C)C1 (stereo unspecified)	none
COc1ccc(CN(C)C2CCCCC2)c(C)c1C	none
CCC(C)N1CCCCC1C(=O)Nc1c(C)cc(C)cc1C (stereo unspecified)	none
O=C(COc1ccc(S(=O)(=O)N2CCCCC2)cc1)NC1CCCCC1	none
O=C(NC1CCCc2ccccc21)c1cncc(Br)c1 (stereo unspecified)	none
CCn1c(SCc2nc3ccccc3[nH]2)nnc1-c1ccncc1	none
CN(Cc1ccccc1)S(=O)(=O)c1ccc(NC(=S)NC(=O)C2CCCC2)cc1	none
Cc1cc(N2CCOCC2)nc(SCc2ccc(Cl)cc2Cl)n1	none
Nc1nc(COc2ccc3ccccc3c2)cs1	none
Cc1ccnc(NC(=O)c2ccc(COc3ccc(Cl)cc3)o2)c1	none
COc1ccc(C(=O)/C=C(/C)N(C)C)cc1	none
COc1cc(NS(=O)(=O)c2ccc(NC(=O)COc3ccc(C)cc3)cc2)nc(OC)n1	none
CCN1CCN(CCCNC(=O)C2CCCN(c3nnc(-n4cccc4)s3)C2)CC1 (stereo unspecified)	none
CCOC(=O)Cn1nc(C)n(-c2ccc(C(C)C)cc2)c1=O	none
COc1ccc(-c2nc(C#N)c(NCc3cccnc3)o2)cc1OC	none
Cc1cccc(C)c1NS(=O)(=O)c1ccc(F)cc1	none
CC(C)(C)NS(=O)(=O)c1ccc(NC(=O)C(Sc2ccccc2)c2ccccc2)cc1 (stereo unspecified)	none
O=C(/C=C/NNC(=O)c1ccccc1)c1ccc(Br)cc1	none
Cc1cc(C)nc(N(C#N)CN2C(=O)c3ccccc3S2(=O)=O)n1	none
COc1ccc(NS(=O)(=O)c2cc(C)ccc2NC(=O)c2cc(C)oc2C)cc1	none
Cc1c(NC(=O)CC2CC(C)OC2=O)c(=O)n(-c2ccccc2)n1C (stereo unspecified)	none
CCOC(=O)CSc1nc(C2CC2)cc(-c2ccc(F)cc2)c1C#N	none
O=C(NC12CC3CC(CC(C3)C1)C2)c1cncc(O)c1	none
O=C(Cn1cnc([N+](=O)[O-])n1)N/N=C/c1ccccc1O	none
CC(=O)N(Cc1ccccc1)c1ncc2c(n1)c(=O)c(C#N)c1ccccn12	none
CC(C)c1ccc(Oc2cccc(C(=O)/C(C#N)=C/N(C)C)c2)cc1	none
COc1cc(NC(=O)NS(=O)(=O)c2ccc(C)cc2)cc(OC)c1	VCAM1 pot 60 | VCAM1 pot conf inactive
CCOc1cccc(C(=O)Nc2ccc3oc(Cc4ccc(Cl)cc4)nc3c2)c1	none
CCN(C(=O)CSc1nc2ccccc2n1CCc1ccccc1)C1CCS(=O)(=O)C1 (stereo unspecified)	none
O=C(CCC(=O)N1CCc2ccccc21)Nc1ccccc1	none
O=C(C1CCCN(S(=O)(=O)Cc2ccccc2)C1)N1CCCCC1 (stereo unspecified)	none
CN(C(=O)CSc1nc(N)nn1-c1ccccc1)c1ccccc1	none
O=C1C=C(O)CC(c2ccc(Cl)c(Cl)c2)C1 (stereo unspecified)	VCAM1 pot inconclusive | VCAM1 pot conf inactive
CCOc1ccc(-c2nc(C#N)c(NC3CC3)o2)cc1	none
CCC(=O)Nc1ccccc1C(=O)NC1CCCCC1	none
Cc1ccc(C(=O)C(OC(=O)COc2ccccc2C)c2ccccc2)cc1 (stereo unspecified)	none
CCOc1ccc2nc(NC(=O)CSC3=NCCS3)sc2c1	none
Cc1ccc(-c2nnc(SCC(=O)CC(=O)Nc3ccccc3)n2C)cc1	none
CCOc1cc(NC(=O)c2ccco2)c(OCC)cc1NC(=O)CCC(=O)NCc1cccnc1	none
C/C(=N\Nc1nc2c(s1)CCCC2)c1ccccc1	none
O=C(O)CCCC(=O)Nc1ccccc1Br	none
CCC1CCc2c(sc(NC(=O)CSc3nc(-c4ccco4)cc(C(F)(F)F)n3)c2C#N)C1 (stereo unspecified)	none
O=C(CCc1ccccc1)Nc1cc(C(F)(F)F)ccc1Cl	none
O=C1C(Cc2ccccc2)NC(=S)N1c1ccccc1 (stereo unspecified)	none
N#CCCNC(=O)CCN1CCOCC1	none
CCCS(=O)(=O)N1CCC(C(=O)N2CCc3ccccc3C2)CC1	none
CC1OC(Nc2cccc3ccccc23)C(O)C(O)C1O (stereo unspecified)	VCAM1 pot inconclusive | VCAM1 pot conf inactive
COc1ccccc1Nc1nc(N)nc(CSCCO)n1	none
CCCCCn1c(CCC(=O)Oc2ccccc2OC)nc2c1c(=O)[nH]c(=O)n2CCCC	none
COc1cccc(N/C=C(\C#N)c2ccc(OCCCF)cc2)c1	none
c1ccc(-n2c(Cc3cn4ccsc4n3)nnc2N2CCOCC2)cc1	none
Cc1nc(CS(=O)c2ccccc2)cc(N2CCOCC2)n1 (stereo unspecified)	none
CNC(=O)c1ccccc1S(=O)(=O)c1ccccc1C#N	none
CCCOC(=O)CSC1=C(C#N)C(c2ccccc2OC)C(C#N)C(=O)N1 (stereo unspecified)	none
Cc1ccc(S(=O)(=O)NC(=O)NCc2ccc(Cl)cc2)cc1	none
Cn1c(/N=C/c2c[nH]c3ccccc23)nc2ccccc21	none
COc1cc2[nH]c(=O)n(CCCCCC(=O)N3CC=C(c4ccccc4)CC3)c(=O)c2cc1OC	none
CCN1C(=O)C(CC(=O)Nc2ccc(Br)cc2)N(CCCc2ccccc2)C1=S (stereo unspecified)	none
CCCSc1nnc(C(C)C)n1N	none
CC(=O)c1ccc(NS(=O)(=O)c2ccc(CC(C)C)cc2)cc1	none
O=C(Oc1ccc2ccc(=O)oc2c1)N1CCOCC1	none
O=C1O/C(=C/C(=O)N2CCOCC2)c2ccccc21	none
CCOc1cc(S(=O)(=O)NC2CCCCCC2)ccc1F	none
CCCCOC(=O)Nc1nc(CC(=O)OCC)cs1	VCAM1 pot inconclusive | VCAM1 pot conf inactive
O=C(NCC1CCCO1)c1c(O)c2c([nH]c1=O)CCCC2 (stereo unspecified)	none
CSc1nc2nccc(-c3ccc(Oc4ccccc4)cc3)n2n1	none
CCN(CCNC(=O)C1CCCN(S(=O)(=O)CC)C1)c1ccccc1 (stereo unspecified)	none
